HT1080NT lethal: qHTS for induction of synthetic lethality in tumor cells producing 2HG: qHTS for the HT-1080-NT fibrosarcoma cell line; Potency, µM (titrated, usually from 46.1 µM), hits mostly cytotoxic; hit rate 1.6% among 360,000; HT-1080-NT fibrosarcoma viability, CellTiter-Glo ATP luminescence, 48 h; AID 686970, 2013;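 further: NT is the 2HG producing partner of a matched IDH1 knockdown line; nearly all actives have a fitted effect of over 55% in size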
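Read-out is CellTiter-Glo luminescence after 10 minutes at room temperature, following 48 hours' compound treatment of HT-1080-NT cells (750 cells/well, RPMI, 5% FBS, 37 degrees C).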
MCF10A rerep: A quantitative high throughput screen for small molecules that induce DNA re-replication in MCF 10a normal breast cells. MCF 10A DNA re-replication, Hoechst nuclear intensity, 48 h. Potency, µM (top dose mostly 46.1 µM), hits mostly activators. hit rate 2.9% among 350,000. AID 624296, 2012; further: nearly all actives have a fitted effect of over 50% in size
KB-3-1 cytotox: qHTS assay for MDR1-selective chemotherapeutics: Primary screen using the parental adenocarcinoma cell KB-3-1. Potency, µM (doses to about 46.1 µM), most hits filed as cytotoxic. AID 1347075, 2019. KB-3-1 viability, CellTiter-Glo ATP luminescence, 72 h. hit rate 1.4% among 400,000; further: nearly all actives have a fitted effect of over 60% in size
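Viability of parental KB-3-1 cells, measured by CellTiter-Glo luminescence, followed a 72 h incubation at 37 °C with pinned compounds in phenol-red-free DMEM containing 10% FBS.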
SW480 rerep: A quantitative high throughput screen for small molecules that induce DNA re-replication in SW480 colon adenocarcinoma cells | SW480 DNA re-replication, Hoechst DNA content imaging, 48 h | Potency, µM (highest dose often 46.1 µM), hits mostly activators | hit rate 1.8% among 340,000; further: nearly all actives have a fitted effect of over 55% in size
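Treated cells incubate 48 hr (37 C, 5% CO2), are stained 40 min with Hoechst, and nuclear fluorescence is enumerated; a rise in nuclei with high DNA signal marks re-replication.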
KB-V1 MDR tox: qHTS assay for MDR1-selective chemotherapeutics: Primary screen using the drug-selected MDR subline cells KB-V1. KB-V1 MDR cells viability, CellTiter-Glo, 72 h. hit rate 3.4% among 400,000. Potency, µM (highest dose often 46.1 µM), actives largely listed as cytotoxic. AID 1347076, 2019; further: nearly all actives have a fitted effect of over 60% in size
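Readout: CellTiter-Glo luminescence, 10 min after addition. Cells: KB-V1 MDR subline, 72 h at 37 degrees C with compound. Analysis: corrected, normalized data fitted to concentration-effect curves.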
HT1080 IDH1KD tx: qHTS for induction of synthetic lethality in tumor cells producing 2HG: qHTS for the HT-1080-IDH1KD cell line; HT-1080 IDH1 knockdown viability, ATP luminescence, 48 h; Potency, µM (series often up to 46.1 µM), usual class: cytotoxic; hit rate 2% among 360,000; AID 686971, 2013
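After a 2 h attachment period, IDH1KD HT-1080 cells took pin-transferred compound for 48 h at 37 °C; ATP-based luminescence after 10 min room-temperature reagent incubation reported viability.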
A number is an active result; 0 = inactive; ? = inconclusive; - = not tested or not shown; [ ] = remark or other dose. Rows were chosen to be rich in hits. Some 8% of all compounds tested hit in one or more screens of this group. The call rests on the fitted dose curve; in most records, active means well fitted curve in the direction sought with a large enough effect; inconclusive means small, poorly fitted or top-dose-only effect, or another doubt; inactive means no such curve, though single readings can be large; an effect the other way counts as inactive or inconclusive.

SMILES	HT1080NT lethal	MCF10A rerep	KB-3-1 cytotox	SW480 rerep	KB-V1 MDR tox	HT1080 IDH1KD tx
Cc1cc(C)c(S(=O)(=O)N2CCCOC2CNC(=O)C(=O)NCc2cccs2)c(C)c1 (stereo not drawn)	0	0	0	0	18µM	0
CCOC(=O)c1cnc(-n2nc(C)cc2C)nc1NNc1nc(-c2ccccc2)cc(-c2ccccc2)n1	?	?	25.9µM	?	?	?
O=[N+]([O-])c1cc(/C=N\O)ccc1Oc1ccc(F)cc1	0	0	0	0	0	0
CCOc1ccc(-c2nnc3ccc(SCC(=O)NCc4ccco4)nn23)cc1	0	?	0	0	16µM	?
O=C(N/N=C/c1ccc([N+](=O)[O-])o1)c1ccccc1NS(=O)(=O)c1cccs1	?	18.4µM	?	?	0	?
CC(C)Oc1ccc2c(=O)cc(-c3ccccc3)oc2c1	-	0	-	0	-	-
CC1CCc2c(sc(NC(=O)/C=C/c3cccs3)c2C(=O)O)C1 (stereo not drawn)	0	0	18.4µM	0	0	?
CCn1c(SCC(=O)Nc2oc(-c3ccccc3)c(-c3ccccc3)c2C#N)nnc1-c1ccco1	0	?	0	0	?	0
CC(C)(C)OC(=O)N1CCC(NC(=O)c2nc[nH]c2C(=O)NCc2ccccc2)CC1	0	0	0	0	0	0
CCCCOc1ccc(C2C(C(=O)c3ccc(C)o3)=C(O)C(=O)N2CC2CCCO2)cc1 (stereo not drawn)	0	0	?	?	12µM	0
N#CCCN(CCC#N)C(=O)c1ccc2c(c1)OCO2	0	0[0.0737 µM]	0	0	0	0
Cc1cc(C)c2cccc(NC(=S)NC(=O)c3ccccc3)c2n1	2.5µM	0	0	4.1µM	?	2.8µM
CCCCOC(=O)c1c(C)oc2ccc(NS(=O)(=O)c3ccc4c5c(cccc35)C(=O)N4)cc12	0	?	?	0	15µM	0
CCCc1cc(CN(C)C(=O)CC2C(=O)NCCN2Cc2ccccc2C)[nH]n1 (stereo not drawn)	0	0	0	0	0	0
O=C(O)CCN1C(=O)c2ccc(Oc3ccc4c(c3)C(=O)N(CCC(=O)O)C4=O)cc2C1=O	0	0	0	0	0	0
Cc1ccc(C(C(=O)NCc2ccc(F)cc2)N(Cc2ccco2)C(=O)c2snc(C(N)=O)c2N)o1 (stereo not drawn)	?	16.4µM	0	0	?	0
CCOc1ccc(S(=O)(=O)Nc2cc(C)ccn2)c2ccccc12	0	0	?	0	18µM	0
CC(=O)c1cccc(-c2ccnc3c2CC(C(=O)Nc2ccc(F)c(Cl)c2)O3)c1 (stereo not drawn)	?	-	?	-	21µM	?
CCOc1ccc(Nc2ccc(S(=O)(=O)N3CCOCC3)cc2[N+](=O)[O-])cc1	0	-	0	-	?	0
COc1ccc(C(=O)N2CCN(S(=O)(=O)c3ccc(Cl)cc3)CC2)cc1OC	0	0	0	0	15µM	0
CCc1cc(/C(Cc2ccccn2)=N\O)c(O)cc1O	?	0	0	?	0	13µM
COC(=O)C(NC(=O)C(CC(C)C)NC(=O)C1CCC(C)CC1)C(C)C (stereo not drawn)	0	0	0	0	?	0
N#CCC(=O)Nc1nc(-c2ccc3c(c2)OCCO3)cs1	0	23µM	0	?	0	0
COc1ccc(-c2noc(CN(C)S(=O)(=O)c3ccc(Cl)cc3)n2)cc1OC	0	0	?	0	7.3µM	0
COc1ccccc1N(C)S(=O)(=O)c1ccc(Cl)c(C(=O)NC2=NCCS2)c1	0	0	0	0	?	0
SMILES	HT1080NT lethal	MCF10A rerep	KB-3-1 cytotox	SW480 rerep	KB-V1 MDR tox	HT1080 IDH1KD tx
O=C(/C=C/c1ccc(O)c([N+](=O)[O-])c1)c1ccc2ccccc2c1	0	7.3µM	0	?	0	?
Cc1ccccc1OCC(O)CNC1CCC(NCC(O)COc2ccccc2C)CC1 (stereo not drawn)	2.91µM	?	3.26µM	4.11µM	18.4µM	2.31µM
COc1cccc2cc(-c3nnc(SCC(=O)NCCc4ccccc4)n3C)oc12	0	?	?	0	0	0
Cc1ccc2c(c1)nnn2C1CCN(S(=O)(=O)c2cccc(S(=O)(=O)N(C)C)c2)CC1	0	0	0	0	0	0
COc1ccc(N2C(=O)C(C)(C)C2c2c(O)ccc3ccccc23)cc1 (stereo not drawn)	0	?	0	?	0	0
CC(=O)[C@@H]1[C@@H](C)N(Cc2ccccc2)C(=O)N[C@H]1c1ccccc1	0	0	0	0	0	0
O=C(Nc1ccc(S(=O)(=O)N2CCOCC2)cc1)c1ccc([N+](=O)[O-])s1	0	13µM	5.17µM	0	?	0
CC1CC2=C(NC(=S)NC2c2ccc(F)cc2)/C(=C/c2ccc(F)cc2)C1 (stereo not drawn)	10µM	0	0	?	0	?
COc1ccc(NC(=O)C2Cc3c(-c4cccc(C(C)=O)c4)ccnc3O2)cn1 (stereo not drawn)	?	-	2.1µM	-	0	3.3µM
COc1ccc(CNc2ncnc3c2[nH]c2ccccc23)cc1	16.4µM	?	0	0	13µM	20.6µM
O=c1c2cn[nH]c2nc(SCc2cccc(Br)c2)n1-c1ccc(Cl)cc1	-	-	0	-	0	-
CC1CCC(C(C)C)C(OC(=O)COC(=O)c2cccn2C)C1 (stereo not drawn)	0	?	0	0	0	0
O=[N+]([O-])c1cccc(COc2ccccc2CO)c1	0	-	0	-	0	0
Cc1cc(N2C(=O)C(O)=C(C(=O)c3ccc(C)o3)C2c2cccs2)no1 (stereo not drawn)	0	0	?	?	5.2µM	0
Cc1ccc(Cn2c(SCc3ccc(C(=O)NC4CCCC4)cc3)nc3ccncc32)cc1	-	-	23µM	-	0	-
Cc1ccc(C(=O)NC(C)c2ccccc2)o1 (stereo not drawn)	0	0	0	0	0	0
CCOC(=O)c1cnc(SCC(=O)Nc2cc(OC)cc(OC)c2)nc1N	0	0	?	0	2.3µM	?
COc1cc(C(=S)N2CCN(c3cccc(Cl)c3)CC2)ccc1O	?	15µM	8.2µM	21µM	?	16µM
CC(=O)C1CCC2C3CC=C4N(C)C(=O)CCC4(C)C3CCC12C (stereo not drawn)	0	0	0	0	?	0
O=S(=O)(c1ccc(NC(=S)N/N=C/c2c3ccccc3cc3ccccc23)cc1)N1CCOCC1	?	?	3.7µM	13µM	?	?
COCCn1c(-c2ccccc2)nc2c(c(=O)c3ccccc3n2C)c1=O	-	0	-	0	-	-
COc1ccc(NC(=O)CC2CC3CCC2C3)cc1S(=O)(=O)N1CCOCC1 (stereo not drawn)	0	0	0	0	13µM	0
CC1CCN(S(=O)(=O)c2cn(CC(=O)N3CC(C)CC(C)C3)c(=O)c3ccccc23)CC1 (stereo not drawn)	0	0	0	0	1.3µM	0
Cc1c(C(=O)N2CCc3ccccc3C2)oc2ccc(S(=O)(=O)N3CC(C)CC(C)C3)cc12 (stereo not drawn)	0	0	23µM	?	?	0
